Test results: PubChem BioAssay (EPA / NIEHS)
Active and inactive are the calls of the source. The calls were made as follows: active = hit-call score of the fitted dose curve at least 0.9, where 1 is the maximum; inactive = score below 0.9.

Tests used:
[1] = read-out: Urokinase-type plasminogen activator receptor (uPAR), PLAUR (gene 5329); assay: BSK_4H_uPAR: BioMAP Diversity Plus: 4H Assay for Urokinase-type plasminogen activator receptor (uPAR) Biomarker Activity (AID 2283030); details: primary human endothelial cells (HUVEC); actives raise or lower the signal
In short: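 HUVEC, 24 h post-dose; uPAR by ELISA; bidirectional fit vs DMSO baseline.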

[2] = read-out: Vascular endothelial growth factor receptor 2 (Homo sapiens) (UniProt P35968); assay: BSK_4H_VEGFRII: BioMAP Diversity Plus: 4H Assay for Vascular endothelial growth factor receptor 2 (VEGFR2) Biomarker Activity (AID 2283031); details: primary human endothelial cells (HUVEC); actives raise or lower the signal
In short: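 HUVEC (human primary), 4H system; 24 h post-dose; VEGFRII by ELISA; bidirectional curve fit vs DMSO baseline; gain or loss of signal scored.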

[3] = read-out: Human Leukocyte Antigen - DR isotype (HLADR), HLA-DRA (gene 3122); assay: BSK_BE3C_HLADR: BioMAP Diversity Plus: BE3C Assay for Human Leukocyte Antigen - DR isotype (HLADR) Biomarker Activity (AID 2283032); details: primary human bronchial epithelial cells; actives raise or lower the signal
In short: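 Human primary bronchial epithelial cells in the BE3C system were exposed to chemicals for 24 h, after which HLA-DR levels were quantified by ELISA. Activity was fitted bidirectionally, gain or loss of signal, against DMSO as negative control and baseline.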

[4] = read-out: Vascular cell adhesion molecule 1 (VCAM1), VCAM1 (gene 7412); assay: BSK_4H_VCAM1: BioMAP Diversity Plus: 4H Assay for Vascular cell adhesion molecule 1 (VCAM1) Biomarker Activity (AID 2283033); details: primary human endothelial cells (HUVEC); actives raise or lower the signal;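 as to outcome: cell-surface VCAM-1 protein measured by ELISA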
In short: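 Primary human umbilical vein endothelial cells were exposed to chemicals for 24 h, after which VCAM-1 was quantified by ELISA. Responses were fitted bidirectionally against DMSO as negative control and activity baseline.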

[5] = read-out: Interferon-gamma inducible Protein 10 (IP10), CXCL10 (gene 3627); assay: BSK_BE3C_IP10: BioMAP Diversity Plus: BE3C Assay for Interferon-gamma inducible Protein 10 (IP10) Biomarker Activity (AID 2283034); details: primary human bronchial epithelial cells; actives raise or lower the signal
In short: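 Human primary bronchial epithelial cells were exposed to chemicals for 24 hours, after which IP-10 levels were measured by ELISA. Data were fitted bidirectionally against DMSO, which served as the negative control and activity baseline.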

[6] = read-out: Plasminogen activator inhibitor-1 (PAI1), SERPINE1 (gene 5054); assay: BSK_BE3C_PAI1: BioMAP Diversity Plus: BE3C Assay for Plasminogen activator inhibitor-1 (PAI1) Biomarker Activity (AID 2283037); details: primary human bronchial epithelial cells; actives raise or lower the signal
In short: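 Human primary bronchial epithelial cells were exposed to chemical for 24 h, then PAI-1 was quantified by ELISA. Activity was fitted bidirectionally relative to the DMSO negative control baseline.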

[7] = read-out: urokinase plasminogen activator (uPA), PLAU (gene 5328); assay: BSK_BE3C_uPA: BioMAP Diversity Plus: BE3C Assay for urokinase plasminogen activator (uPA) Biomarker Activity (AID 2283038); details: primary human bronchial epithelial cells; actives raise or lower the signal;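 as to outcome: uPA protein level quantified by ELISA in cell cultures; uPA read one day after compound addition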
In short: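 ELISA read-out of uPA in human lung primary bronchial epithelial cultures, 24 h post-dosing. Gain or loss of signal fitted bidirectionally relative to DMSO baseline; cytotoxicity checked in parallel cultures via SRB total protein stain.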

[8] = read-out: Urokinase-type plasminogen activator receptor (uPAR), PLAUR (gene 5329); assay: BSK_BE3C_uPAR: BioMAP Diversity Plus: BE3C Assay for Urokinase-type plasminogen activator receptor (uPAR) Biomarker Activity (AID 2283039); details: primary human bronchial epithelial cells; actives raise or lower the signal;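 as to outcome: uPAR protein level measured by ELISA on the cells; cells exposed to compound for one day before measurement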
In short: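 Primary human bronchial epithelial cells were dosed with chemical and harvested 24 h later; uPAR was quantified by ELISA. Activity was fitted bidirectionally against DMSO as negative control and baseline.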

[9] = read-out: Interleukin-6 (IL6), IL6 (gene 3569); assay: BSK_CASM3C_IL6: BioMAP Diversity Plus: CASM3C Assay for Interleukin-6 (IL6) Biomarker Activity for (AID 2283040); details: primary human coronary artery smooth muscle cells; actives raise or lower the signal
[10] = read-out: Tissue plasminogen activator (tPA), PLAT (gene 5327); assay: BSK_BE3C_tPA: BioMAP Diversity Plus: BE3C Assay for Tissue plasminogen activator (tPA) Biomarker Activity (AID 2283041); details: primary human bronchial epithelial cells; actives raise or lower the signal;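 as to outcome: tPA level quantified by ELISA one day after compound addition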
In short: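 Human primary bronchial epithelial cells were dosed with chemical and tPA biomarker levels measured by ELISA 24 hours later. Activity was fitted bidirectionally against DMSO as negative control and baseline.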

[11] = read-out: Interleukin-8 (IL8), CXCL8 (gene 3576); assay: BSK_CASM3C_IL8: BioMAP Diversity Plus: CASM3C Assay for Interleukin-8 (IL8) Biomarker Activity (AID 2283042); details: primary human coronary artery smooth muscle cells; actives raise or lower the signal;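 also: IL-8 protein level quantified by ELISA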
[12] = read-out: Human Leukocyte Antigen - DR isotype (HLADR), HLA-DRA (gene 3122); assay: BSK_CASM3C_HLADR: BioMAP Diversity Plus: CASM3C Assay for Human Leukocyte Antigen - DR isotype (HLADR) Biomarker Activity (AID 2283043); details: primary human coronary artery smooth muscle cells; actives raise or lower the signal;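 also: cell-surface HLA-DR protein level quantified by ELISA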
[13] = read-out: Macrophage colony-stimulating factor (MCSF), CSF1 (gene 1435); assay: BSK_CASM3C_MCSF: BioMAP Diversity Plus: CASM3C Assay for Macrophage colony-stimulating factor (MCSF) Biomarker Activity (AID 2283044); details: primary human coronary artery smooth muscle cells; actives raise or lower the signal;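 also: M-CSF protein amount quantified by ELISA after 24 h exposure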
[14] = read-out: Low-density lipoprotein receptor (LDLR), LDLR (gene 3949); assay: BSK_CASM3C_LDLR: BioMAP Diversity Plus: CASM3C Assay for Low-density lipoprotein receptor (LDLR) Biomarker Activity (AID 2283045); details: primary human coronary artery smooth muscle cells; actives raise or lower the signal;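 also: LDLR protein level on the cell surface quantified by ELISA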
[15] = read-out: Monocyte Chemoattractant Protein-1 (MCP1), CCL2 (gene 6347); assay: BSK_CASM3C_MCP1: BioMAP Diversity Plus: CASM3C Assay for Monocyte Chemoattractant Protein-1 (MCP1) Biomarker Activity (AID 2283046); details: primary human coronary artery smooth muscle cells; actives raise or lower the signal;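 also: MCP-1 level quantified by ELISA 24 h after dosing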
[16] = BSK_CASM3C_Proliferation: Cell Proliferation Assessment in the BioMAP Diversity Plus: CASM3C Assay (AID 2283047); details: primary human coronary artery smooth muscle cells;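 also: sulforhodamine B total protein stain as relative cell number at 560 nm; sub-confluent cells exposed 48 h before staining; fitted both ways against DMSO so gain or loss of cell number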
[17] = read-out: Monokine induced gamma interferon (MIG), CXCL9 (gene 4283); assay: BSK_CASM3C_MIG: BioMAP Diversity Plus: CASM3C Assay for Monokine induced gamma interferon (MIG) Biomarker Activity (AID 2283048); details: primary human coronary artery smooth muscle cells; actives raise or lower the signal;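 also: MIG protein level measured by ELISA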
[18] = read-out: serum amyloid A (SAA), SAA1 (gene 6288); assay: BSK_CASM3C_SAA: BioMAP Diversity Plus: CASM3C Assay for serum amyloid A (SAA) Biomarker Activity (AID 2283049); details: primary human coronary artery smooth muscle cells; actives raise or lower the signal;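 also: SAA protein level quantified by ELISA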
[19] = read-out: Transforming growth factor beta 1 (TGFb1), TGFB1 (gene 7040); assay: BSK_BE3C_TGFb1: BioMAP Diversity Plus: BE3C Assay for Transforming growth factor beta 1 (TGFb1) Biomarker Activity (AID 2283036); details: primary human bronchial epithelial cells; actives raise or lower the signal
In short: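 Human primary bronchial epithelial cells (BE3C system) were dosed with chemical and TGF-b1 levels measured by ELISA at 24 h. Activity was fitted bidirectionally relative to DMSO negative control as baseline.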

Cc1ccccc1CO[C@@H]1C[C@@]2(C(C)C)CC[C@]1(C)O2
outcome [1]: inactive
outcome [2]: inactive
outcome [3]: inactive
outcome [4]: inactive
outcome [5]: inactive
outcome [6]: inactive
AC50 [7]: 11.2 µM (active)
outcome [8]: inactive
outcome [9]: inactive
outcome [10]: inactive
outcome [11]: inactive
outcome [12]: inactive
outcome [13]: inactive
outcome [14]: inactive
outcome [15]: inactive
outcome [16]: inactive
outcome [17]: inactive
outcome [18]: inactive

CCCN(CCC)N=O
outcome [1]: inactive
outcome [2]: inactive
outcome [3]: inactive
outcome [4]: inactive
outcome [5]: inactive
outcome [6]: inactive
outcome [7]: inactive
outcome [8]: inactive
outcome [9]: inactive
outcome [10]: inactive
outcome [11]: inactive
outcome [13]: inactive
outcome [14]: inactive
outcome [15]: inactive
outcome [16]: inactive
outcome [17]: inactive
outcome [18]: inactive

CC(C)(c1ccccc1)c1ccc(O)cc1
AC50 [1]: 32 µM (active)
outcome [2]: inactive
AC50 [3]: 30.4 µM (active)
AC50 [4]: 32.1 µM (active)
AC50 [5]: 30.5 µM (active)
AC50 [19]: 33.4 µM (active)
AC50 [6]: 34.1 µM (active)
outcome [7]: inactive
outcome [8]: inactive
outcome [9]: inactive
AC50 [10]: 29.3 µM (active)
outcome [11]: inactive
AC50 [12]: 32.3 µM (active)
outcome [13]: inactive
outcome [14]: inactive
outcome [15]: inactive
AC50 [16]: 30.5 µM (active)
outcome [17]: inactive
outcome [18]: inactive

Nc1ccc(-c2ccc(N)cc2)cc1
outcome [1]: inactive
outcome [2]: inactive
outcome [3]: inactive
outcome [4]: inactive
outcome [5]: inactive
outcome [19]: inactive
outcome [6]: inactive
outcome [7]: inactive
outcome [8]: inactive
outcome [9]: inactive
AC50 [10]: 6.73 µM (active)
outcome [11]: inactive
outcome [12]: inactive
outcome [13]: inactive
outcome [14]: inactive
outcome [15]: inactive
outcome [16]: inactive
outcome [17]: inactive
outcome [18]: inactive

CN(C)CCO
outcome [1]: inactive
outcome [2]: inactive
outcome [3]: inactive
outcome [4]: inactive
outcome [5]: inactive
outcome [6]: inactive
outcome [7]: inactive
outcome [8]: inactive
outcome [9]: inactive
outcome [10]: inactive
outcome [11]: inactive
outcome [12]: inactive
outcome [13]: inactive
outcome [14]: inactive
outcome [15]: inactive
outcome [16]: inactive
outcome [17]: inactive
outcome [18]: inactive

Cc1cc(O)ccc1Cl
outcome [1]: inactive
outcome [2]: inactive
outcome [3]: inactive
outcome [4]: inactive
outcome [5]: inactive
outcome [6]: inactive
outcome [7]: inactive
outcome [8]: inactive
outcome [9]: inactive
outcome [10]: inactive
outcome [11]: inactive
outcome [12]: inactive
outcome [13]: inactive
outcome [14]: inactive
outcome [15]: inactive
outcome [16]: inactive
outcome [17]: inactive
outcome [18]: inactive

c1ccc(-c2ccccc2)cc1
outcome [1]: inactive
outcome [3]: inactive
outcome [4]: inactive
outcome [5]: inactive
outcome [19]: inactive
outcome [6]: inactive
outcome [7]: inactive
outcome [8]: inactive
outcome [9]: inactive
outcome [10]: inactive
outcome [11]: inactive
outcome [12]: inactive
outcome [13]: inactive
outcome [14]: inactive
outcome [15]: inactive
outcome [16]: inactive
outcome [17]: inactive
outcome [18]: inactive

Clc1ccc(C(Cl)(Cl)Cl)cc1
outcome [1]: inactive
outcome [2]: inactive
outcome [3]: inactive
outcome [4]: inactive
outcome [5]: inactive
outcome [6]: inactive
outcome [7]: inactive
outcome [8]: inactive
outcome [9]: inactive
outcome [10]: inactive
outcome [11]: inactive
outcome [12]: inactive
outcome [13]: inactive
outcome [14]: inactive
outcome [15]: inactive
outcome [16]: inactive
outcome [17]: inactive
outcome [18]: inactive

CCCCCCCCCc1ccc(O)cc1
AC50 [1]: 16.9 µM (active)
AC50 [3]: 13.6 µM (active)
AC50 [4]: 15.8 µM (active)
AC50 [5]: 13.1 µM (active)
AC50 [19]: 16.4 µM (active)
AC50 [6]: 15.7 µM (active)
AC50 [7]: 15.1 µM (active)
AC50 [8]: 15.7 µM (active)
AC50 [9]: 27.8 µM (active)
AC50 [10]: 7.58 µM (active)
AC50 [11]: 33 µM (active)
AC50 [12]: 31.4 µM (active)
AC50 [13]: 34.6 µM (active)
AC50 [14]: 29.3 µM (active)
AC50 [15]: 31.8 µM (active)
AC50 [16]: 16 µM (active)
AC50 [17]: 36.1 µM (active)
AC50 [18]: 29.8 µM (active)

CCC(C)(c1ccc(O)cc1)c1ccc(O)cc1
AC50 [1]: 34.8 µM (active)
outcome [2]: inactive
AC50 [3]: 24.5 µM (active)
AC50 [5]: 28.9 µM (active)
outcome [6]: inactive
AC50 [7]: 4.96 µM (active)
outcome [8]: inactive
outcome [9]: inactive
outcome [10]: inactive
outcome [11]: inactive
outcome [12]: inactive
outcome [13]: inactive
outcome [14]: inactive
outcome [15]: inactive
AC50 [16]: 25.5 µM (active)
outcome [17]: inactive
outcome [18]: inactive

CC(C)C(=O)OCC(C)(C)C(OC(=O)C(C)C)C(C)C (stereo not drawn)
outcome [1]: inactive
outcome [2]: inactive
outcome [3]: inactive
outcome [4]: inactive
outcome [5]: inactive
outcome [6]: inactive
outcome [7]: inactive
outcome [8]: inactive
outcome [9]: inactive
outcome [10]: inactive
outcome [11]: inactive
outcome [12]: inactive
outcome [13]: inactive
outcome [14]: inactive
outcome [15]: inactive
outcome [16]: inactive
outcome [17]: inactive
outcome [18]: inactive
